A short description of assay [1]: ATG_CRE_CIS: Attagene CIS-FACTORIAL HepG2 Assay for human cAMP Responsive Element (CRE) binding protein 3 (AID 2282926). The following applies: HepG2 CRE cis-reporter, Attagene multiplexed mRNA; actives raise or lower the signal. An outline of the steps: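 Readout: fluorescently labelled reporter transcripts resolved by capillary electrophoresis after RT-PCR, taken 24 h post-dosing in transfected HepG2. Endogenous transcription factor activity drives each cis-element reporter; gain or loss of signal fitted relative to DMSO control.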

Assay [2] deals with CCAAT/enhancer-binding protein beta (Homo sapiens) (UniProt P17676). The assay is described as follows: ATG_C_EBP_CIS: Attagene CIS-FACTORIAL HepG2 Assay for human CCAAT/Enhancer Binding Protein (C/EBP) beta (AID 2282927). The following applies: HepG2 Attagene cis-factorial transcription factor reporter; actives raise or lower the signal. A digest of the protocol: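 HepG2 transiently transfected with multiplexed reporter units under cis-regulatory promoters reporting endogenous C/EBPb activity. After 24 h exposure, reporter mRNA assayed by RT-PCR, fluorescent labelling, HpaI digestion and capillary electrophoresis; bidirectional fitting versus DMSO.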

Assay [3] in a line: ATG_DR4_LXR_CIS: Attagene CIS-FACTORIAL HepG2 Assay for human Liver X Receptor (LXR), DR4 submotif (AID 2282929). The following applies: HepG2 Attagene DR4 cis-reporter, mRNA transcription; actives raise or lower the signal. An outline of the steps: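 HepG2 cells transiently transfected with cis-promoter-driven multiplexed reporter units (DR4 element) were dosed for 24 h. Reporter mRNA was quantified by RT-PCR, fluorescent primer extension, HpaI digestion and capillary electrophoresis; bidirectional fitting versus DMSO baseline.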

The nature of assay [4]: ATG_AP_2_CIS: Attagene CIS-FACTORIAL HepG2 Assay for human Activator Protein 2 (AP-2) (AID 2282932). The settings on record: HepG2 AP-2 cis-reporter, Attagene transcription factor profiling; actives raise or lower the signal. A digest of the protocol:
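Liver-derived HepG2 line, cis-reporter system measuring endogenous factors; 24 h dosing; reporter mRNA detected by fluorescent RT-PCR and capillary electrophoresis.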

Assay [5] in a line: ATG_BRE_CIS: Attagene CIS-FACTORIAL HepG2 Assay for human Bone Morphogenetic Protein (BMP) Response Element (BRE) (AID 2282933). The following applies: HepG2 BMP response element reporter, Attagene transcription factor profiling; actives raise or lower the signal. An outline of the steps: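 Read-out: reporter mRNA induction quantified by RT-PCR and capillary electrophoresis after 24 h chemical exposure of transfected HepG2 cells. Endogenous factor activity on the BMP response element; gain or loss fitted against DMSO baseline.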

Assay [6] concerns the target Transcription factor E2F1 (Homo sapiens) (UniProt Q01094). The assay is described as follows: ATG_E2F_CIS: Attagene CIS-FACTORIAL HepG2 Assay for human E2F Transcription Factor 1 (AID 2282935). The following applies: HepG2 Attagene cis-reporter, E2F reporter RNA transcripts; actives raise or lower the signal. An outline of the steps: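 Liver-derived HepG2 cells expressing transfected promoter-driven reporter units received test chemical for 24 hours. Signal gains or losses were fitted bidirectionally against DMSO.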

Assay [7] can be described thus: ATG_EGR_CIS: Attagene CIS-FACTORIAL HepG2 Assay for human Early Growth Response 1 (EGR1) (AID 2282938). The following applies: HepG2 Attagene CIS-FACTORIAL EGR reporter mRNA; actives raise or lower the signal. A digest of the protocol: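 HepG2 cells transiently transfected with cis-promoter-driven multiplexed reporter transcription units; reporter mRNA measured 24 h after compound dosing by RT-PCR, 6-FAM primer extension, HpaI digestion and capillary electrophoresis. Bidirectional fit versus DMSO baseline.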

The nature of assay [8]: ATG_M_19_CIS: Attagene CIS-FACTORIAL HepG2 Assay for M19 Transcription Factor (Internal Marker) (AID 2282939). The following applies: HepG2 Attagene CIS-FACTORIAL M19 internal marker reporter; actives raise or lower the signal. An outline of the steps: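 Readout: fluorescent reporter-transcript fragments by capillary electrophoresis after RT-PCR. Human HepG2 liver cells carried transfected MRTU constructs reporting endogenous transcription-factor activity; exposure 24 h. Gain or loss of signal fitted relative to DMSO.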

A short description of assay [9]: ATG_Ets_CIS: Attagene CIS-FACTORIAL HepG2 Assay for human Erythroblast Transformation Specific (ETS) (AID 2282941). The settings on record: HepG2 ETS cis-reporter transcription, actives raise or lower the signal. A digest of the protocol:
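Multiplexed reporter transcript profiling: HepG2, 24 h treatment, total RNA to cDNA, PCR, 6-FAM labelling, HpaI cut, capillary electrophoresis. Gain- or loss-of-signal fitted against DMSO.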

For assay [10], the target named is Hepatocyte nuclear factor 3-beta (Homo sapiens) (UniProt Q9Y261). The experiment in a line: ATG_FoxA2_CIS: Attagene CIS-FACTORIAL HepG2 Assay for human Forkhead box A2 (FOXA2) (AID 2282942). The settings on record: HepG2 cis-reporter transcription factor activity, 24 h; actives raise or lower the signal. An outline of the steps:
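HepG2 cells transiently transfected with multiple cis-regulated reporter transcription units, dosed for 24 h. Reporter mRNA measured by RT-PCR, 6-FAM labelling, HpaI digestion and capillary electrophoresis; bidirectional fitting against DMSO baseline.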

Assay [11] in a line: ATG_FoxO_CIS: Attagene CIS-FACTORIAL HepG2 Assay for human Forkhead box O (FoxO) (AID 2282943). The settings on record: HepG2 Attagene cis-reporter, FoxO element, mRNA; actives raise or lower the signal. An outline of the steps: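 HepG2 cells transiently transfected with cis-element-driven reporter units report endogenous FoxO activity. After 24 h chemical exposure, reporter mRNA quantified by RT-PCR, fluorescent labeling, HpaI digestion and capillary electrophoresis; bidirectional fit versus DMSO.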

A short description of assay [12]: ATG_GATA_CIS: Attagene CIS-FACTORIAL HepG2 Assay for human GATA Binding Protein (AID 2282944). The following applies: HepG2 GATA cis-element reporter, Attagene multiplex mRNA; actives raise or lower the signal. A digest of the protocol:
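Read-out: fluorescent reporter mRNA fragments resolved by capillary electrophoresis after RT-PCR. Human liver HepG2 cells carried transiently transfected cis-regulated reporter constructs; chemicals incubated 24 h; gain or loss of signal fitted relative to DMSO.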

Assay [13] is described as follows: ATG_GLI_CIS: Attagene CIS-FACTORIAL HepG2 Assay for human Zinc Finger Protein GLI1 (AID 2282945). The following applies: HepG2, Attagene cis-factorial reporter mRNA, GLI element; actives raise or lower the signal. An outline of the steps:
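Transiently transfected HepG2 cells report endogenous transcription factor activity via cis-element-driven reporter units. After 24 h compound exposure, reporter mRNA was measured by RT-PCR with capillary electrophoresis; bidirectional fitting against DMSO baseline.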

Assay [14] is described as follows: ATG_M_06_CIS: Attagene CIS-FACTORIAL HepG2 Assay for M06 Transcription Factor (Internal Marker) (AID 2282950). The settings on record: HepG2 Attagene CIS-FACTORIAL M06 internal marker reporter; actives raise or lower the signal. An outline of the steps: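 Terse: HepG2, transient MRTU transfection (FuGene 6), 24 h dosing; total RNA, oligo(dT) RT, PCR, FAM label, HpaI cut, capillary electrophoresis; bidirectional fit vs DMSO baseline; background-control endpoint.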

Assay [15] is described as follows: ATG_MRE_CIS: Attagene CIS-FACTORIAL HepG2 Assay for human Metal Responsive Element (MRE) (AID 2282954). The following applies: HepG2 MRE cis-reporter transcription, Attagene multiplex; actives raise or lower the signal. An outline of the steps:
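Measured here is mRNA induction from an MRE cis-element reporter in HepG2 after 24 h, quantified by fluorescence of labelled RT-PCR products on capillary electrophoresis; gain- and loss-of-signal fits use DMSO as baseline.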

The target of assay [16] is Paired box protein Pax-6 (Homo sapiens) (UniProt P26367). The experiment in a line: ATG_Pax6_CIS: Attagene CIS-FACTORIAL HepG2 Assay for human Paired Box 6 (PAX6) (AID 2282956). The settings on record: HepG2 CIS-FACTORIAL PAX6 reporter transcription, RNA readout; actives raise or lower the signal. An outline of the steps:
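Values derive from bidirectional curve fitting of reporter mRNA signal relative to DMSO. HepG2 cells bearing transfected cis-regulated MRTUs were exposed for 24 h; transcripts were read by RT-PCR and capillary electrophoresis.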

Assay [17] in a line: ATG_PXRE_CIS: Attagene CIS-FACTORIAL HepG2 Assay for human Pregnane X Receptor Element (PXRE) (AID 2282957). The settings on record: HepG2 Attagene CIS-FACTORIAL PXRE reporter, mRNA; actives raise or lower the signal. A digest of the protocol:
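Read-out: fluorescence of reporter-specific RT-PCR products resolved by capillary electrophoresis, fitted bidirectionally relative to DMSO. Human HepG2 liver cells carried transfected cis-promoter reporter units and were exposed to chemicals for 24 h.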

The nature of assay [18]: ATG_Sox_CIS: Attagene CIS-FACTORIAL HepG2 Assay for human SRY-box transcription factor (SOX) (AID 2282960). The following applies: HepG2 Attagene cis-factorial SOX reporter, mRNA; actives raise or lower the signal. A digest of the protocol:
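HepG2 cells transiently transfected with cis-element-driven multiple reporter transcription units, dosed 24 h; reporter mRNA measured by RT-PCR, FAM labelling, HpaI digestion and capillary electrophoresis. Bidirectional fit versus DMSO baseline.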

The target of assay [19] is Transcription factor Sp1 (Homo sapiens) (UniProt P08047). The experiment in a line: ATG_Sp1_CIS: Attagene CIS-FACTORIAL HepG2 Assay for human Specificity Protein 1 (Sp1) (AID 2282961). The following applies: HepG2 Sp1 cis-reporter transcription, actives raise or lower the signal. An outline of the steps: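 HepG2 cells transiently transfected with multiple reporter transcription units driven by cis-regulatory elements; Sp1-responsive reporter mRNA measured 24 h after dosing by RT-PCR and capillary electrophoresis fluorescence, fitted bidirectionally against DMSO baseline.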

A short description of assay [20]: ATG_SREBP_CIS: Attagene CIS-FACTORIAL HepG2 Assay for human Sterol Regulatory Element Binding (SREBP) (AID 2282962). The settings on record: HepG2 Attagene cis-factorial SREBP reporter, mRNA; actives raise or lower the signal. A digest of the protocol: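 Values derive from bidirectional curve fitting with DMSO as baseline. The underlying measurement is reporter mRNA from cis-element-regulated units in transiently transfected HepG2, quantified by RT-PCR and capillary electrophoresis after 24 h exposure.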

Activity calls are given as the source filed them. The calls were made as follows: active = hit-call score of the fitted dose curve at least 0.9, where 1 is the maximum; inactive = score below 0.9.

Sequence of CCAAT/enhancer-binding protein beta (Homo sapiens) (P17676 whole entry, looked up): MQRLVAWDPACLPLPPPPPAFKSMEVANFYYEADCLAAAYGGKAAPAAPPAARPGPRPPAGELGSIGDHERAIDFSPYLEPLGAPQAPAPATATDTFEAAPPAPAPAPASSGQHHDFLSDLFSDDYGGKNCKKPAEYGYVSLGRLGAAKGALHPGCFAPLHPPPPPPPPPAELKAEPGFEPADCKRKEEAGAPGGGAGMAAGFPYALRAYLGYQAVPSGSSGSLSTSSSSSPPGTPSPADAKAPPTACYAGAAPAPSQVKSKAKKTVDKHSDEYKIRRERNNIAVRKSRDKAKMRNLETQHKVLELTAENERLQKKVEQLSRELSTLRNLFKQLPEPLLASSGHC
Sequence of Transcription factor E2F1 (Homo sapiens) (Q01094 whole entry, looked up): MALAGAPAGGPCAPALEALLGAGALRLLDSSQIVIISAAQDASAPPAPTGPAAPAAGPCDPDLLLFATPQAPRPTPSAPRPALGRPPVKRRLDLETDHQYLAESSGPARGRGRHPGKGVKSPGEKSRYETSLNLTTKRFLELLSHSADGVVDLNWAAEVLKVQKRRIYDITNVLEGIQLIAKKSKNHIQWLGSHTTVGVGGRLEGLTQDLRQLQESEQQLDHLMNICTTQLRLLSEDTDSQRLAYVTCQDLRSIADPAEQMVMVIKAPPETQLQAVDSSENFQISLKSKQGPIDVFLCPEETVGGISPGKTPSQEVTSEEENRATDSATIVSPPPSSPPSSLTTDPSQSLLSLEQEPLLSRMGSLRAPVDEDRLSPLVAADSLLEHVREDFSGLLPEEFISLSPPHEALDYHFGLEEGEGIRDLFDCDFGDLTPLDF
Sequence of Hepatocyte nuclear factor 3-beta (Homo sapiens) (Q9Y261 whole entry, looked up): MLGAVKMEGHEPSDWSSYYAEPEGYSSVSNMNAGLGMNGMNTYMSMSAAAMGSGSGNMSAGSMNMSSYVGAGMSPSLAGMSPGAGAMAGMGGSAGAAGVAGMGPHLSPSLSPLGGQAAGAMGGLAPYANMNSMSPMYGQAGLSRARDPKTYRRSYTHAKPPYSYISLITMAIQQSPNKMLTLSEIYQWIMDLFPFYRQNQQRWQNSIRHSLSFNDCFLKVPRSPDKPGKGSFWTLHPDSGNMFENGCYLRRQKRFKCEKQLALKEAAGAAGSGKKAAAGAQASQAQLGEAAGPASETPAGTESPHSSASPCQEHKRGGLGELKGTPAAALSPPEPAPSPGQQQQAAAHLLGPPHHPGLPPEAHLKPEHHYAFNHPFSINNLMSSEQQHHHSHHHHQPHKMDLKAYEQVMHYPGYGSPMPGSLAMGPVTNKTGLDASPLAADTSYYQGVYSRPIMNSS
Sequence of Paired box protein Pax-6 (Homo sapiens) (P26367 whole entry, looked up): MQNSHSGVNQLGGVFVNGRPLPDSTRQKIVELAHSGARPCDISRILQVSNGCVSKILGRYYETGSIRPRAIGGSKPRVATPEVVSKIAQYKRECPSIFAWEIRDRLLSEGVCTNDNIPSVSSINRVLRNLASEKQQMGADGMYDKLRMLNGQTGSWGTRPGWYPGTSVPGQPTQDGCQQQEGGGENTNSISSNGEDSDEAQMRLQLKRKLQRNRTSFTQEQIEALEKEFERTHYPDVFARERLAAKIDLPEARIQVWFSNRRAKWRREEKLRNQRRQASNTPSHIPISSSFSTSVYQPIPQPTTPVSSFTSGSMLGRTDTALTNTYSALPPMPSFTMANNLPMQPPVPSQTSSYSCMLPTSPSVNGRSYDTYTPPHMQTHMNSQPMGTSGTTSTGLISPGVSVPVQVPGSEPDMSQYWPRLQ
Sequence of Transcription factor Sp1 (Homo sapiens) (P08047 whole entry, looked up): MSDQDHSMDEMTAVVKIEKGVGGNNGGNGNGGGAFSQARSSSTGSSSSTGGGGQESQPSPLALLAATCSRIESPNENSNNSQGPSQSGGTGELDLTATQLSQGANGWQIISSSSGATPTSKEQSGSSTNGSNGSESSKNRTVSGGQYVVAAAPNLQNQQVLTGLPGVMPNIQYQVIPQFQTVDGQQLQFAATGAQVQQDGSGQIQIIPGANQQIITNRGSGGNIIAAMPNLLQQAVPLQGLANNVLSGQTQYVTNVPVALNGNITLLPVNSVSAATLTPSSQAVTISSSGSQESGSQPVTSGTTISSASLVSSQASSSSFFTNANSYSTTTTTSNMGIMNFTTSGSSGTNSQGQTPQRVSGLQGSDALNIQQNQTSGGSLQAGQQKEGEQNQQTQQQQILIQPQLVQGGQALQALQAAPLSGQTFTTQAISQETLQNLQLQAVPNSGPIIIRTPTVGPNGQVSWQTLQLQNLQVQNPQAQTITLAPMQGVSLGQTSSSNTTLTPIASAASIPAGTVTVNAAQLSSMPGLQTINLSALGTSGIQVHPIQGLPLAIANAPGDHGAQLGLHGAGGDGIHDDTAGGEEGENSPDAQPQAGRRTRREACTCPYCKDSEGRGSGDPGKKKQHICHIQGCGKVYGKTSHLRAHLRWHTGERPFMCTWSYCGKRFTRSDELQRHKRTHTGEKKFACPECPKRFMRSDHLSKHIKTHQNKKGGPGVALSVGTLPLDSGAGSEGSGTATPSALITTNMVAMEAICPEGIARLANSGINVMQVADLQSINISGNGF

For orientation: AC50 means the midpoint of the concentration-response curve, whichever way the signal moves. On to `Cc1cc(C)c(C2=C(OC(=O)CC(C)(C)C)C3(CCCC3)OC2=O)c(C)c1`, for which the half-maximal activity concentration (AC50) is 127 µM (active) in assay [1]; 28.5 µM (active) in assay [3]; 104 µM (active) in assay [7]; 163 µM (active) in assay [13]; 76 µM (active) in assay [15]; 104 µM (active) in [16]. Moreover, the results for the AC50 in assay [17], in [19] and in assay [20] were 7.83 µM (active), 88.6 µM (active) and 166 µM (active), respectively. Besides, the outcome in [2], in [4], in assay [5], in [6], in assay [8] and in assay [9] was inactive. The compound was called inactive in assay [10], in assay [11], in assay [12], in assay [14] and in [18].
With `COC(C)(C)CCC[C@H](C)C/C=C/C(C)=C/C(=O)OC(C)C`, the result in assay [1], in assay [2], in [4], in [6], in [8] and in assay [9] was inactive. The result in [10], in [11], in assay [12], in [14], in assay [18] and in assay [19] was inactive. Further, the compound was called inactive in assay [20]. Further, the half-maximal activity concentration (AC50) was 72.9 µM (active) in [3]; 84.6 µM (active) in assay [5]; 82.3 µM (active) in [7]; 145 µM (active) in [13]; 36.6 µM (active) in assay [15]; 100 µM (active) in [16]. In addition, the AC50 in assay [17] was 1.43 µM (active).
Regarding `CCCCNP(N)(N)=S`, the compound was called inactive in assay [1], in assay [2], in [3], in assay [4], in assay [5] and in assay [6]. The outcome in assay [7], in assay [8], in assay [9], in [10], in assay [11] and in assay [12] was inactive. For the same compound, the compound was called inactive in assay [13], in assay [14], in [15], in [16], in [17] and in assay [18]. The compound was classed as inactive in [19] and in assay [20].
On to `CCC(C)(C)O`, for which the compound was called inactive in [1], in assay [2], in assay [3], in [4], in [5] and in assay [6]. The compound was classed as inactive in assay [7], in [8], in [9], in assay [10], in assay [11] and in assay [12]. Moreover, the result in [13], in assay [14], in [15], in assay [16], in [17] and in [18] was inactive. Besides, the outcome in assay [19] and in assay [20] was inactive.
Take `CC(C)(C)C(=O)CCl`: the outcome in assay [1], in assay [2], in [4], in [5], in assay [6] and in [7] was inactive. Besides, the outcome in assay [8], in assay [9], in assay [10], in assay [11], in assay [12] and in assay [13] was inactive. In addition, the compound was called inactive in assay [14], in assay [16], in assay [17], in assay [18], in assay [19] and in assay [20]. Moreover, the half-maximal activity concentration (AC50) in assay [3] is 55.2 µM (active); in assay [15], 77.1 µM (active).

Values taken from PubChem BioAssay (EPA / NIEHS).
